We go through six molecules from PubChem BioAssay (EPA / NIEHS).

The source made the active and inactive calls. The calls were made as follows: active = hit-call score of the fitted dose curve at least 0.9, where 1 is the maximum; inactive = score below 0.9.

Common to all, as to conditions: mRNA level, 48 h; actives raise or lower the signal
Read-out in test [1]: Insulin-like growth factor-binding protein 1 (IGFBP1), IGFBP1 (gene 3484)
Kind of test: LTEA_HepaRG_IGFBP1: Life Technologies and Expression Analysis (LTEA) Assay for Insulin-like growth factor-binding protein 1 (IGFBP1) using HepaRG (AID 2283508). The method in brief: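 Differentiated human HepaRG cells in serum-free induction medium were exposed in duplicate for 48 h to eight concentrations, top 100 uM with half-log dilutions, in 0.5% DMSO. Transcript levels came from qRT-PCR normalised to ACTB, GAPDH and POLR2A, fitted bidirectionally against DMSO.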

Read-out in test [2]: Interleukin 6 (IL6), IL6 (gene 3569)
Nature of the test: LTEA_HepaRG_IL6: Life Technologies and Expression Analysis (LTEA) Assay for Interleukin 6 (IL6) using HepaRG (AID 2283509). The method in brief:
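HepaRG cells exposed in duplicate for 48 h to eight half-log concentrations, top 100 uM, in 0.5% DMSO serum-free induction medium. mRNA measured by qRT-PCR, normalized to ACTB, GAPDH and POLR2A. Bidirectional fit versus DMSO.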

Read-out in test [3]: Interleukin 6 Receptor (IL6R), IL6R (gene 3570)
Nature of the test: LTEA_HepaRG_IL6R: Life Technologies and Expression Analysis (LTEA) Assay for Interleukin 6 Receptor (IL6R) using HepaRG (AID 2283510).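 As to AC50: TaqMan qRT-PCR signal normalized to ACTB GAPDH and POLR2A housekeeping genes.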 In outline:
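Concentration-response in human liver HepaRG cells: eight concentrations from 100 uM downward by half-logs, 48 h exposure, 0.5% DMSO vehicle. IL6R mRNA change measured by qRT-PCR and fitted in both directions relative to vehicle.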

Read-out in test [4]: Potassium channel subfamily K member 1 (KCNK1), KCNK1 (gene 3775)
Nature of the test: LTEA_HepaRG_KCNK1: Life Technologies and Expression Analysis (LTEA) Assay for Potassium channel subfamily K member 1 (KCNK1) using HepaRG (AID 2283511). In outline:
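Differentiated HepaRG cells, 48 h exposure in serum-free induction medium with 0.5% DMSO; 8 concentrations, half-log from 100 uM, duplicate. KCNK1 mRNA by qRT-PCR, normalized to ACTB, GAPDH, POLR2A; bidirectional fit vs DMSO.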

Read-out in test [5]: Keratin 19 (KRT19), KRT19 (gene 3880)
Kind of test: LTEA_HepaRG_KRT19: Life Technologies and Expression Analysis (LTEA) Assay for Keratin 19 (KRT19) using HepaRG (AID 2283512). In outline: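 Differentiated human HepaRG cells, plated 48 h, were exposed in duplicate for 48 h in serum-free induction medium to eight half-log concentrations up to 100 uM in 0.5% DMSO. KRT19 mRNA was quantified by qRT-PCR, normalized to ACTB, GAPDH and POLR2A, and fitted bidirectionally versus DMSO.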

Read-out in test [6]: JUN Transcription Factor, JUN (gene 3725)
Nature of the test: LTEA_HepaRG_JUN: Life Technologies and Expression Analysis (LTEA) Assay for JUN Transcription Factor using HepaRG (AID 2283513). The method in brief:
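Human HepaRG liver cells receive test chemicals in 0.5% DMSO for 48 h across an eight-point range topping at 100 uM. Expression changes in JUN are scored in both directions against the DMSO vehicle.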

Read-out in test [7]: Lipase C (LIPC), LIPC (gene 3990)
Kind of test: LTEA_HepaRG_LIPC: Life Technologies and Expression Analysis (LTEA) Assay for Lipase C (LIPC) using HepaRG (AID 2283514). The method in brief: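 HepaRG cells, 48 h after plating, treated in duplicate for 48 h in serum-free induction medium over 8 half-log concentrations from 100 uM, 0.5% DMSO. LIPC mRNA by TaqMan qRT-PCR normalized to ACTB/GAPDH/POLR2A; bidirectional fit versus DMSO.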

Read-out in test [8]: Lipoprotein lipase (LPL), LPL (gene 4023)
Kind of test: LTEA_HepaRG_LPL: Life Technologies and Expression Analysis (LTEA) Assay for Lipoprotein lipase (LPL) using HepaRG (AID 2283515). The method in brief: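 Differentiated HepaRG cells, plated 48 h, then exposed 48 h in serum-free induction medium to 8 concentrations (top 100 uM, half-log steps) in 0.5% DMSO, duplicate. LPL mRNA measured by qRT-PCR, normalized to ACTB, GAPDH and POLR2A.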

Read-out in test [9]: MicroRNA 122 (MIR122), gene 406906
Nature of the test: LTEA_HepaRG_MIR122: Life Technologies and Expression Analysis (LTEA) Assay for MicroRNA 122 (MIR122) using HepaRG (AID 2283516). Also: the transcript read is the microRNA miR-122. The method in brief: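 HepaRG, 48 h exposure, 8-pt half-log from 100 uM, 0.5% DMSO; TaqMan qRT-PCR; bidirectional fit vs DMSO.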

Read-out in test [10]: matrix metalloproteinase-10 (MMP10), MMP10 (gene 4319)
Nature of the test: LTEA_HepaRG_MMP10: Life Technologies and Expression Analysis (LTEA) Assay for matrix metalloproteinase-10 (MMP10) using HepaRG (AID 2283517). The method in brief: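 Differentiated HepaRG cells in serum-free induction medium exposed 48 h in duplicate to 8-point half-log series up to 100 uM in 0.5% DMSO. mRNA quantified by qRT-PCR, normalised to ACTB, GAPDH, POLR2A; bidirectional fit versus DMSO.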

Read-out in test [11]: MYC, MYC (gene 4609)
Kind of test: LTEA_HepaRG_MYC: Life Technologies and Expression Analysis (LTEA) Assay for MYC using HepaRG (AID 2283518). The method in brief: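 Differentiated human HepaRG cells, plated 48 h then switched to serum-free induction medium, were exposed in duplicate for 48 h to 8-point half-log series up to 100 uM in 0.5% DMSO. MYC mRNA measured by qRT-PCR, normalized to ACTB/GAPDH/POLR2A.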

Read-out in test [12]: matrix metalloproteinase-3 (MMP3), MMP3 (gene 4314)
Kind of test: LTEA_HepaRG_MMP3: Life Technologies and Expression Analysis (LTEA) Assay for matrix metalloproteinase-3 (MMP3) using HepaRG (AID 2283519). In outline: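 HepaRG cells (~100,000/well) in serum-free induction medium were dosed in duplicate for 48 h with an 8-point half-log series from 100 uM, 0.5% DMSO. MMP3 mRNA was quantified by Fluidigm TaqMan qRT-PCR, normalized to three housekeeping genes.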

Read-out in test [13]: Paternally Expressed 10 (PEG10), PEG10 (gene 23089)
Kind of test: LTEA_HepaRG_PEG10: Life Technologies and Expression Analysis (LTEA) Assay for Paternally Expressed 10 (PEG10) using HepaRG (AID 2283520). The method in brief: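 Chemicals tested on HepaRG cells for 48 h, highest concentration 100 uM. PEG10 expression assessed by qRT-PCR relative to DMSO control.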

Read-out in test [14]: Nuclear factor NF-kappa-B p105 subunit (Homo sapiens) (UniProt P19838)
Nature of the test: LTEA_HepaRG_NFKB1: Life Technologies and Expression Analysis (LTEA) Assay for Nuclear Factor Kappa B Subunit 1 (NFKB1) using HepaRG (AID 2283521).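 Also: TaqMan qRT-PCR transcript normalised to ACTB GAPDH and POLR2A housekeeping genes.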 In outline: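 Differentiated human HepaRG cells were exposed for 48 h in serum-free induction medium to eight concentrations (top 100 uM, half-log steps, 0.5% DMSO), in duplicate. NFKB1 mRNA was measured by TaqMan qRT-PCR, normalized to ACTB/GAPDH/POLR2A, and fitted bidirectionally against DMSO.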

Read-out in test [15]: Protein phosphatase 2A (PPP2R4), PTPA (gene 5524)
Nature of the test: LTEA_HepaRG_PPP2R4: Life Technologies and Expression Analysis (LTEA) Assay for Protein phosphatase 2A (PPP2R4) using HepaRG (AID 2283522). The method in brief:
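Gene-expression endpoint in HepaRG hepatic cells: 48 h treatment across eight half-log concentrations up to 100 uM in 0.5% DMSO. PPP2R4 mRNA by qRT-PCR, normalized to three endogenous control genes.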

Read-out in test [16]: Phosphatase and tensin (PTEN), PTEN (gene 5728)
Nature of the test: LTEA_HepaRG_PTEN: Life Technologies and Expression Analysis (LTEA) Assay for Phosphatase and tensin (PTEN) using HepaRG (AID 2283523). In outline:
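HepaRG cells, 48 h after plating, exposed in duplicate for 48 h in serum-free induction medium to 8 half-log concentrations up to 100 uM (0.5% DMSO). PTEN mRNA by qRT-PCR, normalized to ACTB, GAPDH, POLR2A; bidirectional fit versus DMSO.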

Read-out in test [17]: solute carrier (SLC22A1), SLC22A1 (gene 6580)
Nature of the test: LTEA_HepaRG_SLC22A1: Life Technologies and Expression Analysis (LTEA) Assay for solute carrier (SLC22A1) using HepaRG (AID 2283524). In outline: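 Differentiated human HepaRG cells in serum-free induction medium, exposed 48 h in duplicate to 8-point half-log series from 100 µM top in 0.5% DMSO. SLC22A1 mRNA by TaqMan qRT-PCR normalized to ACTB, GAPDH, POLR2A; bidirectional fit versus DMSO.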

Read-out in test [18]: Pyruvate Dehydrogenase Kinase 4 (PDK4), PDK4 (gene 5166)
Kind of test: LTEA_HepaRG_PDK4: Life Technologies and Expression Analysis (LTEA) Assay for Pyruvate Dehydrogenase Kinase 4 (PDK4) using HepaRG (AID 2283525). The method in brief:
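HepaRG cells plated 48 h, then switched to serum-free induction medium and exposed in duplicate for 48 h to 8 half-log concentrations from 100 uM in 0.5% DMSO. PDK4 mRNA measured by qRT-PCR, normalized to ACTB, GAPDH and POLR2A; bidirectional fit versus DMSO.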

Read-out in test [19]: NAD(P)H dehydrogenase [quinone] 1 (NQO1), NQO1 (gene 1728)
Nature of the test: LTEA_HepaRG_NQO1: Life Technologies and Expression Analysis (LTEA) Assay for NAD(P)H dehydrogenase [quinone] 1 (NQO1) using HepaRG (AID 2283526). In outline:
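Human HepaRG hepatic cells received chemicals for 48 h in serum-free induction medium with 0.5% DMSO, up to 100 uM. Expression was assessed by TaqMan qRT-PCR against housekeeping controls and fitted bidirectionally against DMSO.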

Read-out in test [20]: Nuclear factor erythroid 2-related factor 2 (Homo sapiens) (UniProt Q16236)
Kind of test: LTEA_HepaRG_NFE2L2: Life Technologies and Expression Analysis (LTEA) Assay for Nuclear factor erythroid 2-related factor 2 (NFE2L2) Transcription Factor using HepaRG (AID 2283527).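 Also: TaqMan qRT-PCR transcript level normalised to ACTB GAPDH and POLR2A housekeeping genes.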 The method in brief:
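Differentiated human HepaRG cells, serum-free induction medium, exposed 48 h in duplicate to eight half-log concentrations up to 100 uM in 0.5% DMSO. NFE2L2 mRNA by Fluidigm TaqMan qRT-PCR, normalised to ACTB, GAPDH, POLR2A; bidirectional change versus DMSO.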

The term AC50 denotes the concentration giving half of the maximal activity seen.

Nuclear factor NF-kappa-B p105 subunit (Homo sapiens), sequence (P19838 whole entry, looked up): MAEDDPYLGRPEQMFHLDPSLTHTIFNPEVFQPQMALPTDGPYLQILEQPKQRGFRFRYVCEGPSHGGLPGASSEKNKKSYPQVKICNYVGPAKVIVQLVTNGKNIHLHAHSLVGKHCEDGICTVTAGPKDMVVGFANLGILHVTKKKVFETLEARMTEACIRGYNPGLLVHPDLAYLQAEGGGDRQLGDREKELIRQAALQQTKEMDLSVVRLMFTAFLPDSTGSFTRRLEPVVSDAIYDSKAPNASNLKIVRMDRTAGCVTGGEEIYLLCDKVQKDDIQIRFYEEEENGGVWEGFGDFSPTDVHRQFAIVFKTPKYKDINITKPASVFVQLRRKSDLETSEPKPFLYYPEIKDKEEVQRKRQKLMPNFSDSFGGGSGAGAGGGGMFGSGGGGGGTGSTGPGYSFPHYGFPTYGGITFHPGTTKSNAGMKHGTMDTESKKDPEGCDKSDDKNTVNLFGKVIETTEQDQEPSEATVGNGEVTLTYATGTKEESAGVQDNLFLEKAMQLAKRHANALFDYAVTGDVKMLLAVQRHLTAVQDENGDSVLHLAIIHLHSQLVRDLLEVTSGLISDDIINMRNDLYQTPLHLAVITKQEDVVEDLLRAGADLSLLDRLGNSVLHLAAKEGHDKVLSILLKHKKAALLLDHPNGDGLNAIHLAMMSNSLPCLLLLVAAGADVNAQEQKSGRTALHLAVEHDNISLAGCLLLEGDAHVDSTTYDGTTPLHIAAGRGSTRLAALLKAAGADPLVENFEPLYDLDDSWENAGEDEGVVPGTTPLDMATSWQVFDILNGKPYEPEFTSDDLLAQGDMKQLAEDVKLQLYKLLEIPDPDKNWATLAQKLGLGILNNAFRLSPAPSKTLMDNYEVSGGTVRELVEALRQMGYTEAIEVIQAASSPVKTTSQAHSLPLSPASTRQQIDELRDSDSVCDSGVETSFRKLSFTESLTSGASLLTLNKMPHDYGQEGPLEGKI
Nuclear factor erythroid 2-related factor 2 (Homo sapiens), sequence (Q16236 whole entry, looked up): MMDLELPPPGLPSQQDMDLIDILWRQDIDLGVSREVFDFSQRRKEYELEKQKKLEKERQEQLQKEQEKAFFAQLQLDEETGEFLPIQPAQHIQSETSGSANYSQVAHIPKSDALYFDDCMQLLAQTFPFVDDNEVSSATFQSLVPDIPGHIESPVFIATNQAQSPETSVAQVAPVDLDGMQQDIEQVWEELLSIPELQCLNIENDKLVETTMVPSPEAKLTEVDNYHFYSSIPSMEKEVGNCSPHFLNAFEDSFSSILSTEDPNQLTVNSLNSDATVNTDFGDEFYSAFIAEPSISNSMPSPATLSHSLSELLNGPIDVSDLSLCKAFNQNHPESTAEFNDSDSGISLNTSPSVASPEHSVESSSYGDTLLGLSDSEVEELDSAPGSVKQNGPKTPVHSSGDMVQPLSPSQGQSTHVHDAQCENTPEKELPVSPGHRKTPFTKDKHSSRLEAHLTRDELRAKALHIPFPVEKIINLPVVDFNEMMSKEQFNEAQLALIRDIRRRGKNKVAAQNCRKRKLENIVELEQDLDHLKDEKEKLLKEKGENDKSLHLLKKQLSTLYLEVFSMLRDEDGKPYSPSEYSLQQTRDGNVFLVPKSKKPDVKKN

`Cc1ccccc1[N+](=O)[O-]`: the result in test [1], in test [2], in test [3], in [4], in test [5] and in test [6] was inactive. The outcome in test [7], in test [8], in [9], in test [10], in [11] and in test [12] was inactive. Further, the result in [13], in test [14], in [15], in test [16], in [17] and in test [18] was inactive. Also, the outcome in test [19] and in [20] was inactive.
As to `C=CC(N)=O`, the result in test [1], in test [2], in test [3], in test [4], in test [5] and in test [6] was inactive. For the same molecule, the call in test [7], in test [8], in [9], in test [10], in [11] and in test [12] was inactive. The molecule was called inactive in test [13], in test [14], in test [15], in test [16], in [17] and in test [18]. Further, the call in test [19] was inactive.
On to `O=S(=O)(O)C(F)(F)C(F)(F)C(F)(F)C(F)(F)F`, for which the outcome in test [1], in test [2], in [3], in test [4], in [5] and in test [6] was inactive. In addition, the molecule was called inactive in test [7], in [8], in [9], in test [10], in [11] and in test [12]. In addition, the molecule was classed as inactive in test [13], in test [14], in test [15], in [16], in test [17] and in test [18]. The molecule was called inactive in test [19].
On to `Clc1ccc(Cl)cc1`, for which the result in test [1], in [2], in test [3], in test [4], in [5] and in test [6] was inactive. In addition, the result in test [7], in [8], in test [9], in [10], in [11] and in [12] was inactive. The result in [13], in test [14], in [15], in [16], in test [17] and in test [18] was inactive. For the same molecule, the outcome in [19] and in test [20] was inactive.
Take `CCSC(=O)N(CC)C1CCCCC1`: the call in test [1], in test [2], in test [3], in test [4], in [5] and in test [6] was inactive. Moreover, the outcome in [7], in test [8], in test [9], in [10], in test [11] and in [12] was inactive. In addition, the call in test [13], in test [14], in test [15], in test [16], in test [17] and in [18] was inactive. Also, the molecule was called inactive in test [19].
For the molecule `CCNc1nc(NC(C)C)nc(SC)n1`, the call in test [1], in [2], in [4], in test [6], in test [8] and in test [9] was inactive. For the same molecule, the molecule was called inactive in test [10], in [11], in test [12], in test [14], in [15] and in test [16]. The call in [18] and in test [19] was inactive. Besides, the AC50 in test [3] was 11.7 µM (active); in test [5], 32.8 µM (active); in test [7] it was 61.1 µM (active); in test [13], 12.4 µM (active); in [17], 37.3 µM (active).
